A selection: hits, their analogues and other compounds. The true share with any hit is near 1.8%.
Bim-Mcl-1: disrupts Bim peptide binding to human Mcl-1. Q07820. inhibition, % at 10 µM. Bead-based flow cytometry, Bim peptide-Mcl-1 binding. AID 1009. 0.1% of 190,000 active; in the data active = inhibition above about 40%;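 also: 0% = no compound tracer wells and 100% = peptide blocker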
Mcl1-Noxa inh: disrupts binding of human Mcl-1 to Noxa peptide; Q07820; TR-FRET Mcl-1/Noxa peptide binding, 2 h; inhibition, % at 21.7 µM; 1.5% of 220,000 active; AID 1022;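 active = compounds that cut the protein-peptide binding signal by more than 50% relative to plate controls in a single-dose test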;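 also: His-tagged Mcl-1 with rhodamine Noxa BH3 peptide and terbium anti-His antibody; 0% = Mcl-1 plus Noxa peptide wells and 100% = peptide-only wells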
Mcl1-Bid inh: Mcl-1/Bid interaction inhibition; Q07820; TR-FRET Mcl-1/Bid-Dy647 peptide binding, 1536-well; inhibition, % at 21.7 µM; 0.97% of 220,000 active; AID 1021;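 active = compounds that cut the binding signal by more than half at the single screening dose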;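 also: His-tagged Mcl-1 with europium anti-His antibody binding Bid BH3 peptide; 0% = Mcl-1 plus peptide wells and 100% = peptide-only wells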
TLR9-MyD88 inh: blocks human TLR9 binding to MyD88; Q9NR96+Q99836; CHO BLA complementation TLR9-MyD88, CCF4 FRET ratio; inhibition, % at 4.98 µM; 0.21% of 340,000 active; AID 504734;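 active = inhibition above the mean over all tested compounds plus 3 SD, cut at about 21% in these data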;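 also: 0% = DMSO only wells and 100% = clavulanate BLA inhibitor control wells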
TLR4 MyD88 comp: inhibitors of human TLR4-MyD88 binding. O00206+Q99836. HeLa CL3-4 TLR4/MyD88 BLA complementation, FRET ratio. inhibition, % at 8.4 µM. 0.18% of 200,000 active. AID 861; in the data active = inhibition above about 25%;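 also: 0% = vehicle and 100% = reference inhibitor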
NOD2-RIPK2 inh: NOD2-RIPK2 protein interaction inhibition; O43353; inhibition, % at 4.98 µM; CHO BLA complementation NOD2-RIPK2, CCF4 ratio; 0.38% of 360,000 active; in the data active = inhibition above about 21%;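 also: 0% = vehicle only and 100% = reference blocker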
Target sequence (O43353 whole entry, looked up): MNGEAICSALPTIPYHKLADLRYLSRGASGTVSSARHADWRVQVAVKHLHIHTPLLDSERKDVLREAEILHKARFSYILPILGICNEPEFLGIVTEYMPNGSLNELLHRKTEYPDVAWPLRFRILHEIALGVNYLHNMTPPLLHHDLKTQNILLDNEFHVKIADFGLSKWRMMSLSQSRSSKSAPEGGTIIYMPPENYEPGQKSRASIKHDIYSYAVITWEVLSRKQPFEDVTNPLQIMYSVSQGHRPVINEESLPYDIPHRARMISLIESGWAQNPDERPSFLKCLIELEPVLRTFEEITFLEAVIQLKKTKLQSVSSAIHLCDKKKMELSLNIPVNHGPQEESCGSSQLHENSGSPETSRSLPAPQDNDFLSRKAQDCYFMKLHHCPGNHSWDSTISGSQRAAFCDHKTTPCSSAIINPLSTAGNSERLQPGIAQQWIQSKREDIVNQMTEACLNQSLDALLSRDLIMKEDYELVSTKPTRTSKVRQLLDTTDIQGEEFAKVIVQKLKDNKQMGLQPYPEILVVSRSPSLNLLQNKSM
NOD2 RIPK2 conf: confirmation of human NOD2-RIPK2 interaction inhibitors; AID 624370; shares compounds with NOD2-RIPK2 inh; inhibition, % at 4.98 µM; CHO cells, NOD2-RIPK2 BLA complementation, CCF4 FRET; 70% of 1,200 active;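 active = mean inhibition across replicates above a set limit taken from the earlier primary screen, cut at about 21% in these data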;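 also: 0% = DMSO-only wells and the high end = clavulanate BLA-blocked wells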
NOD2 BLA counter: counter-screen for NOD2-RIPK2 interaction inhibitors: BLA reporter; AID 624371; inhibition, % at 4.98 µM; shares compounds with NOD2-RIPK2 inh; 57% of 1,200 active; CHO BLA reporter, CCF4 FRET ratio, counterscreen;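 active = mean inhibition above the low-control mean inhibition plus three low-control SD, cut at about 11% in these data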;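 also: 0% = DMSO only wells and 100% = clavulanate high control wells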
* marks the source's active call; other numbers are inactive results; nt = no result shown.

SMILES | Bim-Mcl-1 | Mcl1-Noxa inh | Mcl1-Bid inh | TLR9-MyD88 inh | TLR4 MyD88 comp | NOD2-RIPK2 inh | NOD2 RIPK2 conf | NOD2 BLA counter
CC(C)(C)c1ccc(OCC(=O)Nc2ccncc2)cc1 | nt | nt | nt | -12.5 | nt | -3.8 | nt | nt
COCCCNc1c2c3c(cccc3[nH]c1=O)C(=O)c1ccccc1-2 | 9.0 | -190.5 | -22.6 | 15.3 | 16.5 | 32.3* | 37.4* | 41.1*
O=C(/C=C/c1ccco1)Nc1cccc(S(=O)(=O)N2CCOCC2)c1 | 0.0 | 14.1 | -11.2 | -2.1 | 0.4 | -0.2 | nt | nt
CN(C)S(=O)(=O)c1ccc(S(=O)(=O)NCc2ccc3c(c2)OCO3)cc1 | nt | nt | nt | -6.7 | nt | -6.1 | nt | nt
CC(C)(C)NC(=O)C(c1ccc(C(F)(F)F)cc1)n1c(=O)c(-c2ccccc2)nc2ccccc21 (stereo not drawn) | nt | nt | nt | nt | nt | -1.2 | nt | nt
O=C(NCc1ccc(F)cc1)c1cc(C2CCCCN2S(=O)(=O)c2cccc3cccnc23)on1 (stereo not drawn) | nt | nt | nt | nt | nt | 1.7 | nt | nt
Cc1cccc(C)c1NC(=O)C(c1ccc(-c2ccccc2)cc1)n1c(=O)c(-c2cc3ccccc3[nH]2)nc2ccccc21 (stereo not drawn) | nt | nt | nt | nt | nt | 42.5* | 39.2* | 65.8*
COc1ccc(C(=O)/C=C/C(=O)N(CC(=O)NC2CCCCC2)Cc2cccs2)c(O)c1 | -1.0 | 43.0 | 38.1 | 18.3 | 23.7 | 74.4* | 85.0* | 17.2*
C[C@@H]1CN([C@H](C)CO)C(=O)CCCn2nncc2CO[C@@H]1CN(C)C(=O)Nc1ccc2c(c1)OCO2 | nt | nt | nt | -5.0 | nt | -14.8 | nt | nt
C=CCn1c(=O)/c(=C2/SC(C)=C(C)N2CC)s/c1=C1/C(=O)N(C)C(=S)N1c1ccccc1 | nt | nt | nt | nt | -6.0 | nt | nt | nt
CC(C)n1cnnc1SCC(=O)NC(=O)c1ccccc1 | nt | nt | nt | -4.0 | nt | 2.8 | nt | nt
COC(=O)CCN1CCC2CC1c1cc(N3CCCCC3)ccc12 (stereo not drawn) | nt | nt | nt | -2.6 | nt | -14.9 | nt | nt
CC(C)Oc1ccc(CNC(=O)Cn2ccc3cc(S(=O)(=O)N4CCCC4)ccc32)cc1 | nt | nt | nt | 2.5 | nt | 26.6* | -3.8 | -0.6
O=C(/C=C/c1ccccc1O)c1ccco1 | nt | nt | nt | 9.6 | nt | 3.6 | nt | nt
Cc1c(C(=O)Nc2ccccc2)c2ccc(C(F)(F)F)cc2n1O | nt | nt | nt | nt | nt | 34.2* | 28.3* | 10.0
CCO[C@H]1OC(C(=O)N2CCN(Cc3ccc4c(c3)OCO4)CC2)=C[C@@H](c2csc3ccccc23)[C@@H]1CCCO | -3.0 | 1.6 | 11.7 | -12.7 | -5.9 | 22.5* | 11.8 | -1.3
c1ccc(Nc2nc(-c3ccccc3)nc3ccccc23)cc1 | nt | nt | nt | 5.2 | nt | -5.0 | nt | nt
Cc1c(NC(=O)Oc2ccccc2)sc(=S)n1C | 0.0 | 13.6 | 2.8 | -4.0 | 1.6 | 1.0 | nt | nt
O=C1Nc2ccccc2C1(O)Cc1ccccn1 (stereo not drawn) | nt | 0.2 | -5.0 | 4.2 | nt | 23.6* | -0.1 | -2.7
COc1ccc(NC(=O)c2nc(S(=O)(=O)Cc3cccc(C)c3)ncc2Cl)c(OC)c1 | nt | nt | nt | 3.6 | nt | 8.6 | nt | nt
O=C(O)Cc1sc(Nc2cccc3ccccc23)nc1-c1ccc(Cl)cc1 | nt | nt | nt | 6.9 | nt | -1.9 | nt | nt
Cc1ccnc(N/C=C(\C#N)c2nc(-c3cccc(Br)c3)cs2)c1 | 0.0 | 60.6* | 73.2* | 15.2 | 8.0 | 27.0* | 30.0* | 29.7*
CC(=O)Oc1ccc2cc(-c3cccnc3)c(=O)oc2c1 | nt | nt | nt | 8.6 | nt | 30.5* | 29.6* | 44.6*
O=C(C=C=Nc1ccccc1)C(=O)N=C=Cc1ccccc1 | nt | -8.3 | -24.1 | 4.7 | nt | 27.8* | 17.9 | 0.4
Cc1cc(C)c(C(=O)c2ccccc2C(=O)O)c(C)c1 | nt | nt | nt | nt | nt | -8.4 | nt | nt
SMILES | Bim-Mcl-1 | Mcl1-Noxa inh | Mcl1-Bid inh | TLR9-MyD88 inh | TLR4 MyD88 comp | NOD2-RIPK2 inh | NOD2 RIPK2 conf | NOD2 BLA counter
CCN(CC)S(=O)(=O)c1ccc(S(=O)(=O)N2CCC(N3CCCCC3)CC2)cc1 | nt | nt | nt | -4.9 | nt | 6.4 | nt | nt
O=C1Nc2cc(C(=O)NCCN3CCCCCC3)ccc2S/C1=C/c1ccccc1F | nt | nt | nt | 5.5 | nt | 21.8* | 48.9* | 51.2*
COc1ccc(C2CC(c3c(O)cc(C)oc3=O)=NCCS2)c(OC)c1 (stereo not drawn) | -2.0 | -8.9 | -4.8 | 15.5 | 10.0 | 22.7* | 15.5 | 3.5
C/C(=N\NC(=S)NC1CCCCC1)c1cccc(Br)c1 | -3.0 | 19.6 | -22.6 | -3.8 | 2.1 | 32.3* | -1.8 | -2.7
CC(CC(=O)Nc1ccc2c(c1)c(=O)n(C)n2-c1cccs1)c1ccccc1 (stereo not drawn) | nt | nt | nt | nt | nt | -4.2 | nt | nt
O=C(CN(c1cccc(C(F)(F)F)c1)S(=O)(=O)c1ccc(Cl)c([N+](=O)[O-])c1)NCc1ccc(F)cc1 | -3.0 | 7.6 | -18.8 | 5.9 | 6.8 | 23.3* | 28.9* | -1.5
Cc1cccc(CS(=O)(=O)c2ncc(Cl)c(C(=O)Nc3c(C)cccc3C)n2)c1 | nt | nt | nt | 8.0 | nt | 67.3* | 47.4* | -4.0
CN(C)CCC(=O)N1C/C(=C/c2ccccc2)C(=O)/C(=C\c2ccccc2)C1 | nt | nt | nt | 3.4 | nt | 61.2* | 54.9* | -1.0
O=C(NCc1ccccc1)C(c1ccccc1)n1c(=O)c(-c2cc3ccccc3[nH]2)nc2ccccc21 (stereo not drawn) | nt | nt | nt | nt | nt | 47.8* | 43.9* | 64.9*
OC[C@@H]1[C@@H](c2ccc(Cl)cc2)C(c2ccccc2)=NN1c1ccccc1 | nt | nt | nt | -6.8 | nt | 8.4 | nt | nt
C[C@H](NC(=O)N1CCn2c1nc1ccccc12)C(=O)N1CCCCC1 | nt | nt | nt | 0.9 | nt | 21.1* | -8.4 | -1.1
O=C(Nc1ccc(Cl)cc1)Nc1ccc2c(c1)N1CCN=C1S2 | -4.0 | -8.3 | -50.0 | 8.7 | 2.5 | 21.6* | 36.1* | 19.2*
O=C1CCC(=O)N1c1nc2n(n1)C(c1ccccc1)C=C(c1ccc(Br)cc1)N2 (stereo not drawn) | -1.0 | -2.3 | -92.8 | 14.3 | 9.8 | 38.9* | 15.5 | 11.7*
COc1ccc(Nc2nc3cc(C)ccc3cc2C#N)cc1 | nt | nt | nt | 3.9 | nt | 21.2* | 5.6 | 16.8*
CC(=O)c1ccc(OCCCC(=O)Nc2ccc(C)c(S(=O)(=O)N3CCCCC3)c2)cc1 | nt | nt | nt | -8.1 | nt | 36.3* | -7.1 | -6.7
COc1cccc(N2CCN(c3ncnc4c3[nH]c3ccccc34)CC2C)c1 (stereo not drawn) | -2.0 | 24.2 | -19.3 | nt | 11.7 | nt | nt | nt
O=C1C=CC(O)(c2cc(=O)c3c(O)cc(O)cc3o2)C=C1 | -1.0 | 13.6 | -9.6 | -2.2 | -12.9 | 30.3* | 20.9 | 18.0*
CCCCCCCCN1C(=O)[C@H](CC(=O)N2CCC(c3ccccc3)CC2)C[C@@]2(C(=O)OC)CCCCC=C12 | nt | nt | nt | nt | nt | -5.5 | nt | nt
Cc1c(NC(=S)NC(NC(=O)C(C)(C)C)C(Cl)(Cl)Cl)c(=O)n(-c2ccccc2)n1C (stereo not drawn) | -2.0 | 4.5 | -27.5 | -0.9 | -18.3 | 25.2* | 1.0 | -1.1

Assay outcomes from PubChem BioAssay.
